Assay outcomes from PubChem.
Most compounds without a hit are left out; they make up all but 2.2% or so of the library.
KLK7 zymogen act: activates the human kallikrein-7 zymogen; P49862; purified proKLK7, EDANS-DABCYL substrate fluorescence; 100% is mature enzyme control, 0% vehicle; activation, % at 7 µM; actives 0.9% (n = 370,000); AID 652039;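 active = activation above the mean of all tested compounds plus 3 SD, computed per campaign excluding outliers beyond control limits, cut at about 13% in these data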
NPR2 activator: GC-B (human) receptor activation | actives 0.11% (n = 370,000) | activation, % at 10 µM | P20594 | AID 1920062 | HEK293-GC-B cells, CNP EC30, cGMP TR-FRET; 0% at EC30 CNP, 100% saturating CNP;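 active = activation at 10 µM reaching about 35% in either raw or pattern-adjusted values, limit read from the data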
GC-A act: GC-A (human) enzyme activation; AID 1671463; activation, % at 10 µM; actives 0.14% (n = 370,000); P16066; HEK293 GC-A cells, cGMP TR-FRET, EC30 ANP; 0% at EC30 ANP, 100% saturating ANP; in the data active = activation above about 40%
ADAM10 inh: inhibits human ADAM10 | inhibition, % at 7 µM | recombinant ADAM10, EDANS/DABCYL FRET peptide cleavage, 3 h | AID 720582 | actives 0.62% (n = 370,000);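 active = inhibition above a per-campaign cutoff equal to the mean of compounds falling between control-based bounds plus 3 SD, cut at about 20% in these data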;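 note: 0% = DMSO wells while the 100% control is not disclosed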
ADAM17 inh: inhibits human ADAM17; recombinant ADAM17, EDANS/DABCYL FRET peptide cleavage; inhibition, % at 6.95 µM; actives 0.83% (n = 370,000);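 active = inhibition above the mean of compounds lying between control limits plus 3 SD, set per campaign, cut at about 8.5% in these data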;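 note: 0% = DMSO-only wells as the low control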
ADAM10 counter: counter-screen for ADAM17 exosite inhibitors: inhibitors of human ADAM10. shares compounds with ADAM17 inh. recombinant ADAM10, EDANS/DABCYL FRET peptide cleavage, 3 h. inhibition, % at 6.95 µM. actives 47% (n = 2,900);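 active = mean inhibition over the triplicate runs exceeds the activity threshold set in the earlier primary screen, cut at about 20% in these data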;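 note: 0% = DMSO wells and 100% = marimastat wells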
ADAM17 confirm: confirmation of inhibitors of human ADAM17 | shares compounds with ADAM17 inh | recombinant ADAM17, EDANS/DABCYL QFRET peptide cleavage | inhibition, % at 6.95 µM | actives 65% (n = 2,900);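 active = mean inhibition across replicates above the hit cutoff set in the primary screen, cut at about 8.5% in these data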;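 note: 0% = DMSO wells and 100% = marimastat wells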
The depositor's hits bear a star; i = inactive; · = no result shown.

SMILES	KLK7 zymogen act	NPR2 activator	GC-A act	ADAM10 inh	ADAM17 inh	ADAM10 counter	ADAM17 confirm
COC(=O)[C@]12C[C@H](CC(=O)NCc3ccc(C)o3)C(=O)N(Cc3ccccc3)C1=C[C@H](C(C)(C)C)O[C@@H]2C	0.3	-9.6	-9.2	9.0	10.2*	10.9	5.7
CC(=O)c1ccccc1OCC(=O)Nc1cccc(S(=O)(=O)N2CCCC2)c1	0.6	-1.5	-1.0	-10.8	9.3*	10.0	4.1
O=C(CN1C(=O)NC2(CCCCCCC2)C1=O)Nc1cccc(Br)c1	-0.3	0.6	-2.3	8.6	9.4*	19.9*	12.3*
COc1cccc(CNC(=O)C2CCCN(S(=O)(=O)c3c(C)noc3/C=C/N(C)C)C2)c1 (stereo not given)	-1.1	0.1	-2.0	17.3	8.9*	12.4	6.6
O=C(Nc1ccc(Cl)c(Cl)c1)C1CCCN(c2nnc(-n3cccc3)s2)C1 (stereo not given)	0.4	-11.8	-5.2	15.9	10.7*	30.4*	14.6*
Cc1ccc(NC(=S)NNC(=O)c2c([N+](=O)[O-])c(C)nn2C)cc1	-0.4	5.1	-0.6	7.4	12.4*	24.8*	11.7*
CC(C)C[C@H]1COc2cccc(N3CCCC3)c2S(=O)(=O)N1C	0.6	-3.8	-1.5	-9.2	-6.5	·	·
CC(C)c1ccc(/C=N/n2c(-c3ccccc3)n[nH]c2=S)cc1	-0.3	-6.8	-3.6	18.9	10.1*	9.5	4.6
CCOC(=O)c1c(C)[nH]c(C(=O)OCc2ccccc2)c1C	-0.2	-4.1	2.1	12.8	8.8*	11.7	8.9*
CCOC(=O)c1cc(C)[nH]c1C	0.5	-0.4	6.4	3.1	1.3	·	·
O=C(Nc1ccc2c(c1)OCCO2)C(c1ccnc2ccccc12)N1CCN(c2ccc(C(F)(F)F)cn2)CC1 (stereo not given)	-0.9	0.9	-0.6	15.6	10.7*	54.0*	25.1*
CCCCNC(=O)O[C@H]1CC[C@@]23CCCN2C(=O)CCC[C@H]3C1	·	-6.9	0.5	-5.8	-0.3	·	·
Cc1cc(-c2n[nH]c(=S)n2N=Cc2ccc(-c3ccccc3)cc2)n[nH]1	-0.1	-15.1	4.0	0.1	-1.3	·	·
O=C(O)c1cc2c(s1)-c1ccccc1CC2	5.1	-4.2	-1.1	i	-385.8	·	·
O=C1/C(=C\c2cccc(O)c2)SC(=S)N1Cc1ccccc1	-0.1	-1.9	-6.6	10.3	8.8*	13.1	5.8
O=C1Nc2ccccc2C12OCC(COc1ccc(Cl)cc1)O2 (stereo not given)	-0.2	5.8	2.4	15.9	10.9*	7.8	5.9
CC(=O)N[C@@H](Cc1c[nH]c2ccccc12)C(=O)OCC(=O)Nc1ccc2c(c1)OCO2	0.3	0.9	-3.2	-3.8	-2.7	·	·
O=C(Nn1c(-c2ccc(Br)cc2)nc2ccccc2c1=O)c1ccncc1	0.1	3.5	-3.8	1.3	0.1	·	·
CC(C)CCCCCCNC(=S)Nc1ccc(S(=O)(=O)N2CCOCC2)cc1	-0.4	1.6	-6.1	16.4	9.0*	46.9*	23.4*
COc1cc(-c2nc(-c3ccc4c(c3)-c3ccccc3S4(=O)=O)c(-c3ccccc3)[nH]2)cc(OC)c1O	-0.8	-2.2	-5.9	-10.4	8.8*	16.2	14.1*
O=c1c2cc3cc(Cl)ccc3nc2ncn1CCc1c[nH]c2ccccc12	-0.6	-11.4	-6.2	-21.2	0.7	·	·
COC(=O)[C@]12C[C@H](CC(=O)N3CCCCC3)C(=O)N(CCC3=CCCCC3)C1=C[C@H](C1CCCC1)O[C@@H]2C	0.2	5.2	-2.1	-10.5	-8.2	·	·
CC(=O)O[C@@H]1C=C[C@@H](C#Cc2ccc(C(C)(C)C)cc2)O[C@@H]1COC(=O)Nc1ccccc1	0.2	3.6	6.9	13.1	13.3*	29.3*	12.7*
COc1ccc(C)cc1S(=O)(=O)NCCN1CCOCC1	0.3	0.5	4.3	-10.1	-5.0	·	·
Cc1cc(C)c2c(=O)[nH][nH]c2n1	-1.0	-6.2	-7.2	5.3	11.8*	1.1	6.7
SMILES	KLK7 zymogen act	NPR2 activator	GC-A act	ADAM10 inh	ADAM17 inh	ADAM10 counter	ADAM17 confirm
Cc1cc(-c2csc(NC(=O)c3cc4ccccc4o3)n2)c(C)n1C	-0.8	-3.6	-25.9	14.2	10.9*	15.9	6.5
CC(COc1ccc(Cl)cc1)CN1CCC(C(O)(c2ccccc2)c2ccccc2)CC1 (stereo not given)	-0.1	-4.6	-7.9	4.4	-1.1	·	·
CCCCC(CC)COC1(c2ccccc2)OC(=O)c2ccccc21 (stereo not given)	0.5	-2.3	-9.7	2.7	10.0*	-1.0	-0.3
O=S1(=O)CC2c3ccc(F)cc3CN2CN1Cc1ccccc1 (stereo not given)	0.2	1.0	1.4	-2.7	-0.2	·	·
COc1ccc2[nH]c3c(=O)n(CCN4CCOCC4)cnc3c2c1	7.9	-1.4	1.4	i	-214.5	·	·
O=C(CSc1nnc(-c2ccccc2)n1-c1ccc(Cl)cc1)Nc1ccccc1-c1ccccc1	1.0	-12.8	-15.1	19.2	10.7*	20.5*	13.8*
CCc1cccc(C)c1NC(=O)COC(=O)C1CCN(S(=O)(=O)c2ccccc2)CC1	0.3	-0.6	5.0	-0.6	-0.3	·	·
Cc1ccc(-n2c(C3CC3c3ccc(Cl)cc3)n[nH]c2=S)cc1 (stereo not given)	-0.4	-4.2	-2.4	15.9	11.5*	15.6	11.9*
CCCCCN1CCCCC(NC(=O)CSc2ccccc2)C1=O (stereo not given)	-0.3	9.7	6.5	1.9	1.4	·	·
CN1CCN(NC(=O)c2cc(-c3ccccn3)nc3ccccc23)CC1	-0.1	-2.2	2.4	5.3	-0.2	·	·
CC(=O)c1cccc(NC(=O)CN2C(=O)NC3(CCCCCCC3)C2=O)c1	-0.1	9.3	3.0	-4.0	0.6	·	·
Cc1ccc(S(=O)(=O)N2CC3(O)CN(C(=O)OC(C)C)N(C(=O)OC(C)C)CC3(OC(=O)Nc3cccs3)C2)cc1 (stereo not given)	-0.3	-0.2	2.7	18.9	9.4*	31.4*	13.1*
O=C(OC12CCCN(C1)/C(=C/c1ccc(Cl)cc1)C2)c1ccno1 (stereo not given)	0.2	-7.2	-1.1	2.2	0.7	·	·
NS(=O)(=O)c1ccc(N/N=C/C=C/c2ccccc2[N+](=O)[O-])cc1	-0.2	-9.6	-28.0	17.4	8.7*	18.6	18.5*
CCOC(=O)C1=NOC(C(C)=O)(C(=O)Nc2cc(C)cc(C)c2)C1 (stereo not given)	0.6	-8.2	-0.6	0.2	-1.4	·	·
COc1cccc(C(O)c2ncc(-c3cccc(C(F)(F)F)c3)[nH]2)c1 (stereo not given)	0.6	0.8	-2.3	-3.4	10.3*	13.6	9.8*
